About 83,000 compounds went through this panel and 20% of them were active in at least one assay; those are over-represented in the sample as a whole.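 Results are percent growth after 48 hours of single-concentration exposure. 100 means growth as in untreated cells, lower positive values show inhibition; negative values down to -100 show cell death.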 Unmarked numbers belong to inactive results. Activity calls are given as the source filed them. Rule for the calls: active = growth percent below 10; inactive = the rest.
How the values were obtained:
Test in all cases: NCI-60 one-dose screen, 48 h (100 = growth as untreated, 0 = no growth, -100 = all killed)
Details in all cases: 10 µM unless noted
T-47D breast = system: T-47D breast
BT-549 breast = system: BT-549 breast
MDA-MB-435 melanoma = system: MDA-MB-435 melanoma
SW-620 colon = system: SW-620 colon
MCF7 breast = system: MCF7 breast
HCT-116 colon = system: HCT-116 colon
HCC-2998 colon = system: HCC-2998 colon
KM12 colon = system: KM12 colon

| Compound | growth (T-47D breast) | growth (BT-549 breast) | growth (MDA-MB-435 melanoma) | growth (SW-620 colon) | growth (MCF7 breast) | growth (HCT-116 colon) | growth (HCC-2998 colon) | growth (KM12 colon) |
| --- | --- | --- | --- | --- | --- | --- | --- | --- |
| O=C(NNc1ccccc1)C1CCCN1 (configuration not stated) | 55.6% | 104% | 37.1% | 68.2% | 76.4% | 78.8% | 82.2% | 31.9% |
| CC(=NCc1ccccc1)c1ccc(O)cc1O | 92.2% | 91.9% | 114% | 109% | 97.8% | 104% | 92.5% | 104% |
| CNC(=O)c1cc(Oc2ccc3nc(NC(=O)Nc4ccc(C(F)(F)F)cc4)sc3c2)ccn1 | 44.8% | 62.3% | 40.9% | 37.9% | 42% | 7.67% (active) | 104% | 65% |
| CCNC(=S)n1nc(SC)c(C(=O)OCC)c1N | 86.4% | 95.3% | 104% | 102% | 92% | 96.1% | 116% | 97.5% |
| OB(O)c1ccsc1-c1nc2ccc3[nH]ncc3c2c2c1CCCC2 | 53.5% | 47.1% | 27% | 22.7% | 49.3% | 26.4% | 66% | 38.1% |
| C[C@@H]1CC[C@@H]2[C@@H]1[C@H](OC(=O)/C=C/c1ccccc1)[C@]1(c3ccccc3)C[C@@H](NC(=O)CO)[C@@]2(C)O1 | 93.3% | 114% | 100% | 104% | 79.4% | 100% | 104% | 94.8% |
| C=C1C(=O)O[C@H]2[C@H]1CC/C(COC(=O)NCc1ccc(Cn3c(=O)sn(CCCI)c3=O)cc1)=C\CC[C@@]1(C)O[C@@H]21 | 8.47% (active) | 40.8% | 17.5% | -42.9% (active) | 4.45% (active) | -52% (active) | 104% | 100% |
| COc1ccc(-c2[nH]c3ccccc3c2-c2ccc(OC)cc2)cc1 | 41.1% | 90.9% | -33.1% (active) | 37.1% | 16.2% | 24.4% | 32.3% | 16.6% |
| CCCn1nc(C(=O)N2CCCCC2)c2c1CCC(N1CCC(c3ccncc3)CC1)C2 (configuration not stated) | 99.5% | 79.5% | 102% | 104% | 99.6% | 99.4% | 109% | 103% |
| CONC1=Nc2cc(NC(N)=NCc3ccccc3)c(N(C)C3CCCCC3)cc2OC1 | 63.7% | 92% | 73% | 75% | 36.1% | 45.8% | 22.1% | 61.5% |
| Nc1ccc(/C=N/Nc2ccnc3c(N)cccc23)c2cccnc12 | -39.5% (active) | -37.2% (active) | -84.1% (active) | -28.3% (active) | -47.1% (active) | -93.1% (active) | 41.5% | 0.438% (active) |
| O=C1C(Nc2ccc(Cl)cc2)=C(I)C(=O)c2ncccc21 | -34.2% (active) | 53.3% | -80.5% (active) | -27% (active) | -34.3% (active) | -57.3% (active) | 79.5% | 39.8% |
| CN1CCCc2cc(/C=C3\SC(=S)N(C(Cc4ccc(O)cc4)C(=O)O)C3=O)ccc21 (configuration not stated) | 87.1% | 106% | 103% | 102% | 94.5% | 106% | 93.6% | 105% |
| COc1cc2ncnc(Nc3ccc(F)c(Cl)c3)c2cc1OCC(=O)N1CCCCC1 | 43.6% | 94.4% | 95.3% | 104% | 82.6% | 79.6% | 92.7% | 95.4% |

Source: PubChem BioAssay (NCI)
